Experimental data published in article PMC8384837, “Expanding the binding specificity for RNA recognition by a PUF domain”.

Assays:
Experiment in all cases: yeast three-hybrid, YBZ-1, SC-Leu-His + 0.5 mM 3-AT, 4 days
Conditions in all cases: tags: N-Gal4 AD-HA kept; label: inside an RPR1-promoter hybrid RNA with tandem MS2 sites; ssRNA
[1] = target: PUM1 PUF domain R3-TWG (Homo sapiens, UniProt Q14671 828-1176, C935T;R936W;Q939G)
In short: (§1)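 Matching RNA elements and Pumilio-1 PUF domain libraries, randomized at the three base-contacting residues of every repeat, were co-expressed from a centromeric plasmid in strain YBZ-1 (LexA–MS2 coat fusion, HIS3 reporter). The repeat regions were PCR-amplified and Illumina-sequenced from cells grown four days on SC-Leu (input) or SC-Leu-His + 0.5 mM 3-AT (selection). The interaction score is the log change in variant frequency from input to selection. It is computed in log2, with a pseudocount of 1 for absent variants.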

[2] = target: PUM1 PUF domain R3-KSG (Homo sapiens, UniProt Q14671 828-1176, C935K;R936S;Q939G)
In short: as §1

[3] = target: PUM1 PUF domain R7-EFG (Homo sapiens, UniProt Q14671 828-1176, S1079E;N1080F;E1083G)
In short: as §1

[4] = target: PUM1 PUF domain R8-KRA (Homo sapiens, UniProt Q14671 828-1176, N1122K;Y1123R;Q1126A)
In short: as §1

[5] = target: PUM1 PUF domain R8-FHK (Homo sapiens, UniProt Q14671 828-1176, N1122F;Y1123H;Q1126K)
In short: as §1

[6] = target: PUM1 PUF domain R8-LWR (Homo sapiens, UniProt Q14671 828-1176, N1122L;Y1123W;Q1126R)
In short: as §1

[7] = target: PUM1 PUF domain R8-VWQ (Homo sapiens, UniProt Q14671 828-1176, N1122V;Y1123W)
In short: as §1

[8] = target: PUM1 PUF domain R8-SWG (Homo sapiens, UniProt Q14671 828-1176, N1122S;Y1123W;Q1126G)
In short: as §1

[9] = target: PUM1 PUF domain R8-RGK (Homo sapiens, UniProt Q14671 828-1176, N1122R;Y1123G;Q1126K)
In short: as §1

[10] = target: PUM1 PUF domain R3-GFF (Homo sapiens, UniProt Q14671 828-1176, C935G;R936F;Q939F)
In short: as §1

[11] = target: T1, PUM1 PUF domain R6-LYC (Homo sapiens, UniProt Q14671 828-1176, N1043L;Q1047C)
T1 sequence: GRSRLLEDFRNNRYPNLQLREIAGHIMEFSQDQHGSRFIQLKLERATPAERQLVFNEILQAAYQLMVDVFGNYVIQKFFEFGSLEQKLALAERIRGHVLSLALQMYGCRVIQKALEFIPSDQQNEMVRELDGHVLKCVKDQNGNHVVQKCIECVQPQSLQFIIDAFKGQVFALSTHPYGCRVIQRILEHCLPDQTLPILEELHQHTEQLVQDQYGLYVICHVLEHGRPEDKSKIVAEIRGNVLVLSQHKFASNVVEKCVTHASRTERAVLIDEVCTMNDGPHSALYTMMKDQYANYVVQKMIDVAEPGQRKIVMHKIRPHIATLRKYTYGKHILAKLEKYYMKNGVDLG
In short: as §1

[12] = target: PUM1 PUF domain R4-SNM (Homo sapiens, UniProt Q14671 828-1176, N971S;H972N;Q975M)
In short: as §1

[13] = target: PUM1 PUF domain R3-APF (Homo sapiens, UniProt Q14671 828-1176, C935A;R936P;Q939F)
In short: as §1

**Q.** “GGCUAGAACUAGUGGAUCCCCCGGCGCCCGGCGGCUCGAGCCCGGGUAAGUGUAAUUAGUCUGCAUGCCGCCGGGCGCCAUGCCUGCAGGUCGACUCUAGAAAACAUG” was tested. Which binding signal [1] did it give?
**A.** 0.73 log2 enrichment (interaction score)

**Q.** What about the binding signal [2] of the same sequence?
**A.** 2.51 log2 enrichment (interaction score)

**Q.** How did the binding signal [3] turn out when “GGCUAGAACUAGUGGAUCCCCCGGCGCCCGGCGGCUCGAGCCCGGGUAAGUCUAAAUAGUCUGCAUGCCGCCGGGCGCCAUGCCUGCAGGUCGACUCUAGAAAACAUG” was run?
**A.** 3.46 log2 enrichment (interaction score)

**Q.** For “GGCUAGAACUAGUGGAUCCCCCGGCGCCCGGCGGCUCGAGCCCGGGUAAGCGUAAAUAGUCUGCAUGCCGCCGGGCGCCAUGCCUGCAGGUCGACUCUAGAAAACAUG”, which binding signal [4] is on record?
**A.** 2.55 log2 enrichment (interaction score)

**Q.** What about the binding signal [5] of the same sequence?
**A.** 3.34 log2 enrichment (interaction score)

**Q.** What about the binding signal [6] of the same sequence?
**A.** 4.82 log2 enrichment (interaction score)

**Q.** What about the binding signal [7] of the same sequence?
**A.** 2.89 log2 enrichment (interaction score)

**Q.** What about the binding signal [8] of the same sequence?
**A.** 2.43 log2 enrichment (interaction score)

**Q.** And the binding signal [9]?
**A.** 2.62 log2 enrichment (interaction score)

**Q.** “GGCUAGAACUAGUGGAUCCCCCGGCGCCCGGCGGCUCGAGCCCGGGUAAGUGUAAAUAGUCUGCAUGCCGCCGGGCGCCAUGCCUGCAGGUCGACUCUAGAAAACAUG” was tested. Which binding signal [4] did it give?
**A.** 1.2 log2 enrichment (interaction score)

**Q.** What about the binding signal [10] of the same sequence?
**A.** 5.53 log2 enrichment (interaction score)

**Q.** What about the binding signal [11] of the same sequence?
**A.** 3.91 log2 enrichment (interaction score)

**Q.** And the binding signal [6]?
**A.** 4.7 log2 enrichment (interaction score)

**Q.** What about the binding signal [12] of the same sequence?
**A.** 2 log2 enrichment (interaction score)

**Q.** What about the binding signal [8] of the same sequence?
**A.** 2.95 log2 enrichment (interaction score)

**Q.** What about the binding signal [9] of the same sequence?
**A.** 0.16 log2 enrichment (interaction score)

**Q.** And the binding signal [13]?
**A.** 5.42 log2 enrichment (interaction score)
